From PubChem BioAssay (Tox21)
Several values for one entry are separate records, joined by “and”; a condition that tells them apart may be missing. Equal values may be shown once. Inconclusive results are not listed. Some structures have more than one record in an assay (separate samples or runs), and their calls can disagree. Activity calls are given as the source filed them. Unless noted, calls follow the shape of the dose curve; as a rule, active = well fitted curve in the direction sought with a large enough effect in the repeat runs; inconclusive = weak or mixed curves; inactive = no such curve, though single readings can be large; an effect the other way counts as inactive or inconclusive.

What was measured:
[1] = qHTS assay to identify small molecule agonists of the vitamin D receptor (VDR) signaling pathway - cell viability counter screen (AID 743224); also: nearly all actives have a fitted effect of over 50% in size; also: potency is read from the fitted curve at half-maximal effect
Summary of the method: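 Counter screen run in the same wells as the VDR-bla reporter assay: CellTiter-Glo luminescence, 30 min at room temperature, after 16 h compound treatment at 37C of cells pre-plated for 4 h.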

[2] = qHTS assay to identify small molecule antagonists of the vitamin D receptor (VDR) signaling pathway - cell viability counter screen (AID 743225); also: nearly all actives have a fitted effect of over 50% in size; also: potency is read from the fitted curve at half-maximal effect
Summary of the method: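 VDR-bla HEK 293T cells, 4 h pre-incubation at 37C, then compound plus 1-alpha,25-dihydroxyvitamin D3 (3 nM final) for 16 h. After the beta-lactamase FRET read, CellTiter-Glo was added to the same wells; luminescence after 30 min at room temperature.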

[3] = qHTS assay to identify small molecule agonists of the NFkB signaling pathway - cell viability counter screen (AID 1159515; calls by dose curve; also: nearly all actives have a fitted effect of over 55% in size; also: potency is read from the fitted curve at half-maximal effect)
Summary of the method: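 Read by CellTiter-Glo luminescence (30 min, room temperature) in the wells also used for the beta-lactamase FRET read. ME-180 NFkB-bla cells at 2,000 per well were plated overnight, then exposed to compound for 5 hr at 37 C.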

[4] = qHTS assay to identify small molecule agonists of the endoplasmic reticulum stress response signaling pathway - cell viability counter screen (AID 1159517; calls by dose curve; also: nearly all actives have a fitted effect of over 50% in size; also: potency is read from the fitted curve at half-maximal effect)
Summary of the method: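 Cytotoxicity of test compounds toward ESRE-bla HeLa cells was assessed after 5 hr exposure. The luminescent CellTiter-Glo signal was measured 30 min after reagent addition.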

[5] = qHTS assay to identify small molecule agonists of the AP-1 signaling pathway - cell viability counter screen (AID 1159525; calls by dose curve; also: nearly all actives have a fitted effect of over 55% in size; also: potency is read from the fitted curve at half-maximal effect)
Summary of the method: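 Each titration point was normalised to DMSO and tetra n-octyl ammonium bromide controls. The read was Cell Titer Glo luminescence after 30 min at RT, following 5 h compound exposure of ME-180 AP-1-bla cells at 37 °C.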

[6] = target: Retinoic acid receptor RXR-alpha (Homo sapiens) (UniProt P19793); test: qHTS assay to identify small molecule agonists of the RXR signaling pathway (AID 1159527; calls by dose curve; also: % is scaled to controls: 0 for no effect and ±100 for the full control effect; nearly all actives have a fitted effect of over 35% in size)
Summary of the method: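 GeneBLAzer RXR-alpha-UAS-bla HEK 293T cells in medium with 2% charcoal-stripped FBS, pre-incubated 5 hr at 37 C, then exposed to compounds 16 hr. Beta-lactamase reporter read by FRET substrate, 2 hr room temperature, 460/530 nm emission.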

[7] = qHTS assay to identify small molecule agonists of the RXR signaling pathway - cell viability counter screen (AID 1159529); also: nearly all actives have a fitted effect of over 50% in size; also: potency is read from the fitted curve at half-maximal effect
Summary of the method: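 RXR-alpha-UAS-bla HEK 293T cells in medium with 2% charcoal-stripped FBS were preincubated 5 hr, then exposed to compounds for 16 hr at 37 C. Viability was read as CellTiter-Glo luminescence after 30 min at room temperature.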

[8] = qHTS assay to identify small molecule antagonists of the retinoid acid receptor (RAR) signaling pathway - cell viability counter screen (AID 1159551); also: nearly all actives have a fitted effect of over 35% in size; also: potency is read from the fitted curve at half-maximal effect
Summary of the method: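 Cytotoxicity counter screen: ATP content quantified by CellTiter-Glo luminescence in C3RL4 cells treated 6 hr at 37 C with compound and retinol (1 uM final). Cells plated at 1,000/well and cultured overnight before dosing.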

[9] = qHTS assay to identify small molecule antagonists of the retinoic acid receptor (RAR) signaling pathway (AID 1159552; also: nearly all actives have a fitted effect of over 50% in size; also: potency is read from the fitted curve at half-maximal effect)
Summary of the method: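 RARE-luc C3RL4 cells; cpds + 1 uM (final) retinol, 6 hr, 37 C/5% CO2; luciferase reagent, 30 min RT, luminescence readout. Inhibitors of retinol-driven signal scored.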

[10] = qHTS assay to identify small molecule agonists of the retinoic acid receptor (RAR) signaling pathway (AID 1159553); also: potency is read from the fitted curve at half-maximal effect
Summary of the method: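 Luminescence was measured 30 min after luciferase reagent addition at room temperature. Before that, C3RL4 reporter cells (1,000 per well, plated overnight) were treated with compound for 6 hr at 37 C and 5% CO2.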

[11] = qHTS assay to identify small molecule antagonists of the estrogen related receptor (ERR) signaling pathway from Tox21 library - cell viability counter screen (AID 1224834); also: nearly all actives have a fitted effect of over 30% in size; also: potency is read from the fitted curve at half-maximal effect
Summary of the method: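 CellTiter-Fluor fluorescence, read after 30 min at 37 C, measures viability of ERR cells. Cells plated at 2,000/well and incubated 6 h before pin-tool compound addition, then exposed 17.5 hours at 37 C.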

[12] = qHTS assay to identify small molecule antagonists of the retinoid-related orphan receptor gamma (ROR-gamma) signaling pathway - cell viability counter screen (AID 1159520); also: nearly all actives have a fitted effect of over 50% in size; also: potency is read from the fitted curve at half-maximal effect
Summary of the method: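 Tet-on ROR gamma CHO cells (1,000/well) were plated 4 hr, given compounds in DMSO for 2 hr at 37 C, then induced with 1 uM final doxycycline for 16 hr. Viability was read as ATP by CellTiter-Glo luminescence after 30 min.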

[13] = target: Nuclear receptor ROR-gamma (Homo sapiens) (UniProt P51449); test: qHTS assay to identify small molecule antagonists of the retinoid-related orphan receptor gamma (ROR-gamma) signaling pathway (AID 1159521; also: nearly all actives have a fitted effect of over 50% in size; also: potency is read from the fitted curve at half-maximal effect)
Summary of the method: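 Tet-on RORγ CHO cells carrying a ROR response element–luciferase reporter were pretreated with compounds for 2 h, then induced with 1 uM (final) doxycycline hyclate for 16 h at 37 C. Antagonism was read as decreased ONE-Glo luminescence.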

[14] = qHTS assay to identify small molecule agonists of the AP-1 signaling pathway (AID 1159526; calls by dose curve; also: potency is read from the fitted curve at half-maximal effect)
[15] = qHTS assay to identify small molecule antagonists of the estrogen related receptor (ERR) signaling pathway (AID 1224819)
Summary of the method: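 LOPAC library screened for antagonism as reduced One-Glo luminescence in ERR reporter cells (2,000/well). Compounds were added after 6 h pre-incubation and left 18 h at 37C; reading followed a 30 min room-temperature reagent step.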

[16] = tested on: estrogen-related receptor alpha (ERRalpha) with PGC-1alpha coactivator, human; test: qHTS assay to identify small molecule antagonists of the estrogen related receptor signaling pathway with the pleiotropic PPARgamma coactivator (PGC) (AID 1224821; calls by dose curve)
Summary of the method: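 Screening used NTP's PGC/ERR cells, dosed via pin tool with compound in DMSO alongside positive and negative controls. After 18 h at 37 C, One-Glo reagent sat 30 min at room temperature before luminescence detection.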

[17] = qHTS assay to identify small molecule antagonists of the estrogen related receptor signaling pathway with the pleiotropic PPARgamma coactivator (PGC) cell viability counter screen (AID 1224822; also: series mostly up to about 46 µM; % is scaled to controls: 0 for no effect and ±100 for the full control effect)
Summary of the method: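 Viability counter-screen read by fluorescence intensity after 30 min with CellTiter-Fluor at 37 C; PGC/ERR reporter cells were exposed to compounds for 17.5 h at 37 C following a 6 h preincubation.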

Retinoic acid receptor RXR-alpha (Homo sapiens), sequence (P19793 whole entry, looked up): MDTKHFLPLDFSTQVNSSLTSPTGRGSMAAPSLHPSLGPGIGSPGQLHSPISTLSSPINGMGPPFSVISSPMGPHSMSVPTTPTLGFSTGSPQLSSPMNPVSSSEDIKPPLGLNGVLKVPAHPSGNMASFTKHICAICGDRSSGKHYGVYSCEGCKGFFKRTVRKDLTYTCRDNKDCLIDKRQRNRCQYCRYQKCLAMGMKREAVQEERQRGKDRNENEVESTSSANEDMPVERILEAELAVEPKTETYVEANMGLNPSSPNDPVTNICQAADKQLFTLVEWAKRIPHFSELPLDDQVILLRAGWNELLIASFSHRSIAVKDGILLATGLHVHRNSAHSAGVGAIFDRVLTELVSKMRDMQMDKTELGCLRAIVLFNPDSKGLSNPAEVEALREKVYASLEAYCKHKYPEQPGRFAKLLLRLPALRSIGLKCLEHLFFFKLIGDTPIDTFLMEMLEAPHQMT

Structure (SMILES) | Potency [1] | Potency [2] | Potency [3] | Potency [4] | Potency [5] | Potency [6] | Potency [7] | Potency [8] | Potency [9] | Potency [10] | Potency [11] | Potency [12] | Potency [13] | Potency [14] | Potency [15] | Potency [16] | Potency [17]
Cc1ccc(S(=O)(=O)Oc2ccc(N=Nc3ccc(-c4ccc(N=Nc5c(O)ccc6cc(S(=O)(=O)O)cc(S(=O)(=O)O)c56)c(C)c4)cc3C)cc2)cc1 | inactive | inactive | inactive | inactive | inactive | inactive | inactive | 24.4 µM (active) and 20 µM (active) | inactive | inactive | 19.4 µM (active) and 17.8 µM (active) |  |  |  |  |  | 
CC(C)(C)c1ccc(O)c(C(C)(C)C)c1 | 34.5 µM (active) and 30.9 µM (active) | 24.4 µM (active) and 43.6 µM (active) | 48.8 µM (active) and 49 µM (active) | 54.7 µM (active) and 49 µM (active) | 34.5 µM (active) |  | 21.8 µM (active) and 24.5 µM (active) | 54.3 µM (active) and 54.5 µM (active) |  | inactive |  | 54.3 µM (active) | 43.1 µM (active) and inactive |  |  |  | 
Cc1cccc2n[nH]nc12 | inactive |  | inactive | inactive | inactive | inactive |  | inactive | inactive | inactive | inactive |  | inactive | inactive |  |  | 
CCOc1ccc2c(c1)C(C)=CC(C)(C)N2 | inactive | inactive | inactive | inactive |  |  |  | inactive | inactive | 54.2 µM (active) and 61.1 µM (active) | inactive | inactive | inactive |  |  |  | 
Cc1cc(Cc2cc(C)cc(C(C)(C)C)c2O)c(O)c(C(C)(C)C)c1 | 9.82 µM (active) and 13.8 µM (active) | 19.6 µM (active) and 19.5 µM (active) | 11 µM (active) and 17.4 µM (active) | 17.5 µM (active) and 21.9 µM (active) |  |  | 12.4 µM (active) and 21.9 µM (active) | 54.8 µM (active) and 48.6 µM (active) | 43.5 µM (active) and 61.1 µM (active) |  | 48.8 µM (active) and 43.3 µM (active) | 21.8 µM (active) and 30.6 µM (active) | 19.4 µM (active) and 27.3 µM (active) |  |  |  | 
CCN(CC)CCOc1ccc(/C(=C(\Cl)c2ccccc2)c2ccccc2)cc1 | 19.9 µM (active) and 26.6 µM (active) |  | 44.6 µM (active) and 23.9 µM (active) |  | 17.7 µM (active) |  | 15.8 µM (active) and 10.7 µM (active) | 49.6 µM (active) | 24.8 µM (active) |  | 55.6 µM (active) and 26.6 µM (active) | 31.3 µM (active) | 19.7 µM (active) and 26.6 µM (active) |  |  |  | 
CC(=O)C1=C(C)[C@@H]2C[C@@]3(C1)[C@H](C)CC[C@H]3C2(C)C | inactive | inactive | inactive |  |  | inactive | inactive | inactive |  |  |  | inactive | inactive | inactive |  |  | 
Oc1c(Cl)cc(Cl)cc1Sc1cc(Cl)cc(Cl)c1O | 21.9 µM (active) and 44.4 µM (active) and inactive |  | 55.1 µM (active) and inactive | 55.1 µM (active) and 55.9 µM (active) and 49 µM (active) | 49.1 µM (active) and 49 µM (active) and inactive |  | 49.1 µM (active) | inactive | 30.7 µM (active) and 27.8 µM (active) and 27.3 µM (active) |  |  | 15.4 µM (active) and 21.7 µM (active) |  |  |  |  | 
NC(=Nc1ccccc1)Nc1ccccc1 | inactive | inactive | inactive | inactive | inactive |  | inactive | inactive |  |  |  | inactive | inactive |  | inactive | inactive | inactive
CC(C)CCCCCCc1ccc(O)cc1 | 19.8 µM (active) and 30.9 µM (active) |  | 39.6 µM (active) and 38.9 µM (active) | 35.3 µM (active) and 54.9 µM (active) |  |  | 5.59 µM (active) and 38.9 µM (active) | 78.3 µM (active) | 27.3 µM (active) | inactive |  | 24.8 µM (active) | 2.48 µM (active) |  |  |  | 
CCCCC(CC)COC(=O)CC(C(=O)OCC(CC)CCCC)S(=O)(=O)O (centres undefined) | 42 µM (active) and 43.6 µM (active) | 21.1 µM (active) and 15.5 µM (active) | 47.1 µM (active) and 49 µM (active) |  |  |  | 21.1 µM (active) and 43.6 µM (active) |  | inactive |  |  | inactive | inactive |  |  |  | 
Oc1ccc(Cl)cc1Cc1cc(Cl)ccc1O | 11.2 µM (active) and 38.9 µM (active) | 28 µM (active) and 6.74 µM (active) | inactive | 54.9 µM (active) and inactive | 55.9 µM (active) | inactive |  |  | 31.2 µM (active) and 27.3 µM (active) | inactive | 44.1 µM (active) and 61.1 µM (active) and 29.8 µM (active) |  |  |  |  |  | 
CCCCCCCCCCCCCC[P+](CCCC)(CCCC)CCCC | 6.88 µM (active) and 7.76 µM (active) | 6.88 µM (active) and 7.76 µM (active) | 34.5 µM (active) and 21.9 µM (active) | 13.7 µM (active) and 15.5 µM (active) | 17.3 µM (active) and 21.9 µM (active) |  | 6.13 µM (active) and 11 µM (active) | 43 µM (active) and 43.3 µM (active) | 9.63 µM (active) and 9.69 µM (active) |  | 21.6 µM (active) and 27.3 µM (active) | 13.6 µM (active) and 10.9 µM (active) | 3.05 µM (active) and 4.86 µM (active) |  |  |  | 
CN(C)c1ccc(C(=C2C=CC(=[N+](C)C)C=C2)c2ccccc2)cc1 | 219 nM (active) and 2.11 µM (active) | 490 nM (active) and 3.38 µM (active) | 3.09 µM (active) and 10.7 µM (active) | 27.5 µM (active) | 13.8 µM (active) and 23.9 µM (active) and 10.7 µM (active) |  | 3.47 µM (active) and 2.39 µM (active) and 4.25 µM (active) | 10.6 µM (active) [middle of 4 runs] |  |  |  | 5.45 µM (active) and 4.22 µM (active) and 10.6 µM (active) |  | 848 nM (active) |  |  | 
c1ccc2c(c1)-c1cccc3c1c-2cc1ccccc13 | inactive | inactive | inactive | inactive |  |  |  | inactive | inactive |  | inactive | 53.2 µM (active) |  | 17 µM (active) and 38.9 µM (active) |  |  | 
